{"source": "PubChem BioAssay (NCATS)", "key": {"[1]": {"molecular_target": "Cytochrome P450 1A2 (Homo sapiens) (UniProt P05177)", "sequence (P05177 whole entry, looked up)": "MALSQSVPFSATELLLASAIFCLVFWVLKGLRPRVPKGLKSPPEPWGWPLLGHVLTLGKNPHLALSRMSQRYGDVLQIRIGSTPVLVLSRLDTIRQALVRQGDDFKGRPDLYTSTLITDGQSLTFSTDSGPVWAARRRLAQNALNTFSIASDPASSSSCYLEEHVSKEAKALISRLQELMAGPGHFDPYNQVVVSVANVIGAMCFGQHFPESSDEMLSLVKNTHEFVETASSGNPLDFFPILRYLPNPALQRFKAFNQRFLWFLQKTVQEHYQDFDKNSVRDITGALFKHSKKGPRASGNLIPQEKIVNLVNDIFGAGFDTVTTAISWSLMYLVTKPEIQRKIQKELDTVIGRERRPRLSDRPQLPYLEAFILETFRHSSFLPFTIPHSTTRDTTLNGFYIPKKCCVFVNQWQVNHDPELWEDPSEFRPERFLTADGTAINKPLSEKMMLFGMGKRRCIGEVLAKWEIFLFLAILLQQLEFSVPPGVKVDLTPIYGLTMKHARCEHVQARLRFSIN", "assay": "p450-cyp1a2 (AID 410)", "outline": "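Luminescent readout of luciferin formed from Luciferin-ME by human CYP1A2; data normalized against complete inhibition by 57 uM furafylline. Enzyme 20nM, substrate 100uM at Km, 100mM KPO4 buffer, 60 min reaction at room temperature.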"}, "[2]": {"molecular_target": "Glucocorticoid receptor (Homo sapiens) (UniProt P04150)", "sequence (P04150 whole entry, looked up, the tested form may be a part)": "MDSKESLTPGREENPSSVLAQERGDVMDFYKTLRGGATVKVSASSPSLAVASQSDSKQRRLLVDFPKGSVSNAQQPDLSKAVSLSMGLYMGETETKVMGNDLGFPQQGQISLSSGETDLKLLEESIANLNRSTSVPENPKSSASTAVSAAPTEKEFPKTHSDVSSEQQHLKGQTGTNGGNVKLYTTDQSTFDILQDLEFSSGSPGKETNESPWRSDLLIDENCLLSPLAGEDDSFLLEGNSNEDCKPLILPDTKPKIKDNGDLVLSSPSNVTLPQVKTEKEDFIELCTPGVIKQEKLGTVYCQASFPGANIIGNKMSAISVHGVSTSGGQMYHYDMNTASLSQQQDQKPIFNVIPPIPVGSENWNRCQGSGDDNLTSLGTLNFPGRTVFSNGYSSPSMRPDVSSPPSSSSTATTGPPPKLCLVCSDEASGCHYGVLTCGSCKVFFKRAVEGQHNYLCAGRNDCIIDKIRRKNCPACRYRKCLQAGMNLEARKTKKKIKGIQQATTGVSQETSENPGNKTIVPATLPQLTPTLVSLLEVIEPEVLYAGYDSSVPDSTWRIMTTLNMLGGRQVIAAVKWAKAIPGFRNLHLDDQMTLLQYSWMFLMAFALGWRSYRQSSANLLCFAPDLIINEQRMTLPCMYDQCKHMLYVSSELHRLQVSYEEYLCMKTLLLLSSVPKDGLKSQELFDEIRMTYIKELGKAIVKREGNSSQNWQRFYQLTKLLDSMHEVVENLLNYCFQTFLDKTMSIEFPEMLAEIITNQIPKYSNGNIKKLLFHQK", "assay": "GR-GFP Redistribution (AID 450;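 active means compounds whose dose series gives a full or clear partial fitted curve of increased nuclear translocation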; further: potency means the concentration at half of the fitted maximal effect)", "conditions": "U2OS GR-GFP nuclear translocation, laser cytometry, 2 h"}, "[3]": {"molecular_target": "Glucocorticoid receptor (Homo sapiens) (UniProt P04150)", "assay": "GR-EFC Redistribution (AID 451); further: potency means the concentration at half of the fitted maximal effect", "conditions": "CHO-K1 GR-EFC translocation, beta-gal luminescence, 2 h", "outline": "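CHO-K1 cells expressing nuclear EA and GR-ED fragments of b-gal; compounds titrated up to 46 uM final, 2 h at 37 C. GR nuclear translocation read as complemented b-gal luminescence after 1 h RT detection.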"}, "[4]": {"molecular_target": "Mitogen-activated protein kinase 10 (Mus musculus) (UniProt Q61831)", "assay": "JNK3 AlphaScreen Assay (AID 530; active means well fitted curve in either direction with a large enough effect, not every such curve was filed as active;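 further: signal reports phosphorylation of biotinylated GST-cJun 1-79 at Ser73 with 10 µM ATP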)", "outline": "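Pre-activated (IL-1β/TNFα) JNK3 in HepG2 lysates phosphorylates biotin-GST-cJun(1-79), 10 uM ATP; anti-phospho-cJun(Ser73) AlphaScreen read at room temperature, pH 7.6 Tris buffer. Compounds pre-incubated 15 min as titrations.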"}, "[5]": {"molecular_target": "3',5'-cyclic-AMP phosphodiesterase 4B (Homo sapiens) (UniProt Q07343)", "assay": "qHTS Assay for Inhibitors of PDE-IV (AID 607; active means well fitted activation curve with a large enough effect in the main read-out, with a control signal flat, not every such curve was filed as active)", "outline": "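The readout is membrane depolarisation from a cAMP-sensing CNG channel, detected with a potential dye at ex 535/em 590. Cells were HEK293-derived (endogenous PDE-IV) at 1000 cells/well, titrated up to 22.9 uM final.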"}, "[6]": {"assay": "Stat Signaling Pathway (AID 446; active means well fitted curve in either direction with a large enough effect, not every such curve was filed as active)", "outline": "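Screening format detects activators and inhibitors alike: ME-180 SIE-bla cells stimulated at 40 pM IL-6 for 5 hrs with compound, then dual-emission beta-lactamase read at 405 nm excitation.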"}, "[7]": {"molecular_target": "Cytochrome P450 2C9 (Homo sapiens) (UniProt P11712)", "assay": "qHTS Assay for Inhibitors and Substrates of Cytochrome P450 2C9 (AID 883; active means well fitted curve in the direction sought with a large enough effect; an effect the other way counts as inactive or inconclusive; further: nearly all actives have a fitted effect of over 60% in size)", "outline": "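10nM CYP2C9 + 100uM Luciferin-H (=KM), 25mM KPO4; cpd 10 min 37C; NADPH regen, 60 min 37C; stop/detect with P450 Glo-Buffer 20 min; luminescence. Norm. to 57uM sulphaphenazole as full inhibition.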"}, "[8]": {"molecular_target": "Cytochrome P450 2D6 (Homo sapiens) (UniProt P10635)", "sequence (P10635 whole entry, looked up)": "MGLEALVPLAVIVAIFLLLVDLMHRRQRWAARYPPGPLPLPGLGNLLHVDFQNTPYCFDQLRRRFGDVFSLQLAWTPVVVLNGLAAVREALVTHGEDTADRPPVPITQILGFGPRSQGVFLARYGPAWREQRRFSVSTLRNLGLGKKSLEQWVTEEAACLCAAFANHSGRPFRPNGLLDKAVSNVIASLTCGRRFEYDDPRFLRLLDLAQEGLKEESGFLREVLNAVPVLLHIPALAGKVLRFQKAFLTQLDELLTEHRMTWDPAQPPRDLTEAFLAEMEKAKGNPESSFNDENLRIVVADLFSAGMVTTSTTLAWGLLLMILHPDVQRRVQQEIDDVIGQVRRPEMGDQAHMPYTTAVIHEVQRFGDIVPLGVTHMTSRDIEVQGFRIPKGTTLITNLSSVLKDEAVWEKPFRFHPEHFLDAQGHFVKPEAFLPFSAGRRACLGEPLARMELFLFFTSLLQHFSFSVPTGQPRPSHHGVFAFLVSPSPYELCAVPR", "assay": "qHTS Assay for Inhibitors and Substrates of Cytochrome P450 2D6 (AID 891; active means well fitted curve in the direction sought with a large enough effect; an effect the other way counts as inactive or inconclusive; further: nearly all actives have a fitted effect of over 60% in size; further: potency means the concentration at half of the fitted maximal effect;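 on activity change, negative = inhibition: luciferin methyl ether substrate demethylated by CYP2D6 with NADPH regeneration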)", "outline": "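Human CYP2D6 (5 nM) with 30 uM Luciferin-ME EGE (at Km) in 100 mM KPO4, compound preincubated 10 min, then NADPH regeneration system for 60 min at room temperature. Luciferin read by luminescence; normalized to 1.43 uM quinidine.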"}, "[9]": {"molecular_target": "Cytochrome P450 2C19 (Homo sapiens) (UniProt P33261)", "assay": "qHTS Assay for Inhibitors and Substrates of Cytochrome P450 2C19 (AID 899; active means well fitted curve in the direction sought with a large enough effect; an effect the other way counts as inactive or inconclusive; further: nearly all actives have a fitted effect of over 60% in size)", "outline": "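Luminescent read-out of luciferin formed from Luciferin-H EGE (10uM, equal to KM). Enzyme 5nM in 50mM KPO4; compound added, 10 min at 37C, then NADPH regenerating system for 60 min at 37C. Full inhibition defined by 57uM ketoconazole.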"}, "[10]": {"assay": "AP1 Signaling Pathway (AID 357; active means well fitted curve in either direction with a large enough effect, not every such curve was filed as active)", "outline": "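A ratiometric CCF4 readout (405 nm excitation; 460 and 530 nm emission) quantified AP-1-driven beta-lactamase in ME-180 cells after 5 h with compound and EC50 EGF; AC50 values were derived for activators and inhibitors.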"}, "[11]": {"assay": "NFAT Signaling Pathway (AID 444; active means well fitted curve in either direction with a large enough effect, not every such curve was filed as active)", "conditions": "Jurkat NFAT-bla M1, carbachol, beta-lactamase ratio, 5 h; at 17.2 µM (top of the series)", "outline": "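Jurkat cells with NFAT-driven β-lactamase reporter and co-expressed M1 receptor, stimulated with carbachol (final 1 uM, ~EC50), compound titration, 5 h at 37 °C. CCF4 loaded 1 h at RT; 460/530 nm ratio gave %activity and AC50.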"}, "[12]": {"molecular_target": "Androgen receptor (Homo sapiens) (UniProt P10275)", "sequence (P10275 whole entry, looked up)": "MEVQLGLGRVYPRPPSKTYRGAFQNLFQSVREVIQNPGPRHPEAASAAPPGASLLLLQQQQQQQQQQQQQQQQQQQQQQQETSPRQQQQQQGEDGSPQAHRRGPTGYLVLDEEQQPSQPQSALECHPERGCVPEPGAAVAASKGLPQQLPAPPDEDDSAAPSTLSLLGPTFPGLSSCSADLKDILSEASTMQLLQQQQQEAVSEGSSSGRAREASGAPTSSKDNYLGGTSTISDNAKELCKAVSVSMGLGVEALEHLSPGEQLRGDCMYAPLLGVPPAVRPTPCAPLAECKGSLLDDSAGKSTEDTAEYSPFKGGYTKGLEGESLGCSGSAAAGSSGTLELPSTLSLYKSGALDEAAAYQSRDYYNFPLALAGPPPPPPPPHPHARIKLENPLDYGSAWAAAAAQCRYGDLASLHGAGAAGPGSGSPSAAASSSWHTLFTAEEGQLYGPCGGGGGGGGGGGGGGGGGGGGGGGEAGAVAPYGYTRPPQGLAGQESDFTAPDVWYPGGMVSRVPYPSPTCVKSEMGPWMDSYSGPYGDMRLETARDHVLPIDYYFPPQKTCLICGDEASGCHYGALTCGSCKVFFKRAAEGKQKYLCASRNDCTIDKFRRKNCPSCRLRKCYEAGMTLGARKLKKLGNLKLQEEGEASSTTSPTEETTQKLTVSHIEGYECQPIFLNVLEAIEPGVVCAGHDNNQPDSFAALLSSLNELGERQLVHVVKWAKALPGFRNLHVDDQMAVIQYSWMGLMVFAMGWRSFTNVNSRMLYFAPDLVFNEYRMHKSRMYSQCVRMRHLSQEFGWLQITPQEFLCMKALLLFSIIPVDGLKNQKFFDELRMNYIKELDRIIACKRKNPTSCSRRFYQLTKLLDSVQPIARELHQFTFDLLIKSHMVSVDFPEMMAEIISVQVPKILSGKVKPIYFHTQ", "assay": "qHTS assay for small molecule agonists of androgen receptor signaling (AID 588515; active means well fitted curve in the direction sought with a large enough effect in the signal ratio, with a control signal flat; the % refers to the signal ratio)", "conditions": "AR-UAS-bla HEK293, beta-lactamase ratio, agonist 16 h; active compounds read high", "outline": "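EC50 and efficacy came from Hill fits of titrations (up to 92 uM) normalized to 30 nM R1881 as 100% and DMSO as 0%. Compound exposure was 16 h at 37 C on AR-UAS-bla HEK293 cells, with a 405/460/530 nm CCF4 fluorescence read.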"}, "[13]": {"molecular_target": "Androgen receptor (Homo sapiens) (UniProt P10275)", "assay": "qHTS assay for small molecule antagonists of androgen receptor signaling (AID 588516; active means well fitted curve in the direction sought with a large enough effect in the signal ratio, with a control signal flat, not every such curve was filed as active; the % refers to the signal ratio)", "outline": "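AR-UAS-bla-GripTite HEK 293 cells (2000/well, 5 h at 37 C) received compound titrations, then R1881 at 10 nM final; after 16 h at 37 C, CCF4 dye 2 h RT, beta-lactamase fluorescence read; IC50 from Hill fits.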"}, "[14]": {"molecular_target": "Thyroid hormone receptor beta (Homo sapiens) (UniProt P10828)", "sequence (P10828 whole entry, looked up)": "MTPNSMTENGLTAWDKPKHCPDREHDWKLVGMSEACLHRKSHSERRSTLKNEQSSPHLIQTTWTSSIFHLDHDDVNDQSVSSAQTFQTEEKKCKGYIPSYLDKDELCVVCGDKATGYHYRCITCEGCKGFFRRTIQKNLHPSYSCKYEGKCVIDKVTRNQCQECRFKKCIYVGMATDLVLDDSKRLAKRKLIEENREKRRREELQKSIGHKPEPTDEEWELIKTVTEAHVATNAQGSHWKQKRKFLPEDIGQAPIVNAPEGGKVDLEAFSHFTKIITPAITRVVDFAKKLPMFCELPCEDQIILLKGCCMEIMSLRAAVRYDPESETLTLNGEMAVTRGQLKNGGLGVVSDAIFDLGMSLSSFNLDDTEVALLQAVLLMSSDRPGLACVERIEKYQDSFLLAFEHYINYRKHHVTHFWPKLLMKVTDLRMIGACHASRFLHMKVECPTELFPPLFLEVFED", "assay": "qHTS assay for small molecule agonists of thyroid hormone receptor beta signaling (AID 588545)", "outline": "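Beta-lactamase reporter activity under TR response element control is measured in HEK 293 cells after 18 hrs compound exposure. Signal is ratiometric CCF4 fluorescence, 460/530 nm.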"}, "[15]": {"tested_on": "DFO2036", "assay": "qHTS profiling for inhibitors of Plasmodium falciparum proliferation (AID 504749; active means well fitted curve in the direction sought with a large enough effect; an effect the other way counts as inactive or inconclusive; further: nearly all actives have a fitted effect of over 60% in size)", "conditions": "P. falciparum in erythrocytes, SYBR Green DNA, 72 h; series mostly up to 28.7 µM", "outline": "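P. falciparum-infected erythrocytes (0.3% parasitemia, 2.5% hematocrit) incubated with compound 72 h at 37 C, 5% CO2. Parasite DNA detected by SYBR Green after lysis, overnight at room temperature; normalised to 0.29 uM artemisinin and DMSO.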"}, "[16]": {"molecular_target": "ATPase family AAA domain-containing protein 5 (Homo sapiens) (UniProt Q96QE3)", "sequence (Q96QE3 whole entry, looked up, the tested form may be a part)": "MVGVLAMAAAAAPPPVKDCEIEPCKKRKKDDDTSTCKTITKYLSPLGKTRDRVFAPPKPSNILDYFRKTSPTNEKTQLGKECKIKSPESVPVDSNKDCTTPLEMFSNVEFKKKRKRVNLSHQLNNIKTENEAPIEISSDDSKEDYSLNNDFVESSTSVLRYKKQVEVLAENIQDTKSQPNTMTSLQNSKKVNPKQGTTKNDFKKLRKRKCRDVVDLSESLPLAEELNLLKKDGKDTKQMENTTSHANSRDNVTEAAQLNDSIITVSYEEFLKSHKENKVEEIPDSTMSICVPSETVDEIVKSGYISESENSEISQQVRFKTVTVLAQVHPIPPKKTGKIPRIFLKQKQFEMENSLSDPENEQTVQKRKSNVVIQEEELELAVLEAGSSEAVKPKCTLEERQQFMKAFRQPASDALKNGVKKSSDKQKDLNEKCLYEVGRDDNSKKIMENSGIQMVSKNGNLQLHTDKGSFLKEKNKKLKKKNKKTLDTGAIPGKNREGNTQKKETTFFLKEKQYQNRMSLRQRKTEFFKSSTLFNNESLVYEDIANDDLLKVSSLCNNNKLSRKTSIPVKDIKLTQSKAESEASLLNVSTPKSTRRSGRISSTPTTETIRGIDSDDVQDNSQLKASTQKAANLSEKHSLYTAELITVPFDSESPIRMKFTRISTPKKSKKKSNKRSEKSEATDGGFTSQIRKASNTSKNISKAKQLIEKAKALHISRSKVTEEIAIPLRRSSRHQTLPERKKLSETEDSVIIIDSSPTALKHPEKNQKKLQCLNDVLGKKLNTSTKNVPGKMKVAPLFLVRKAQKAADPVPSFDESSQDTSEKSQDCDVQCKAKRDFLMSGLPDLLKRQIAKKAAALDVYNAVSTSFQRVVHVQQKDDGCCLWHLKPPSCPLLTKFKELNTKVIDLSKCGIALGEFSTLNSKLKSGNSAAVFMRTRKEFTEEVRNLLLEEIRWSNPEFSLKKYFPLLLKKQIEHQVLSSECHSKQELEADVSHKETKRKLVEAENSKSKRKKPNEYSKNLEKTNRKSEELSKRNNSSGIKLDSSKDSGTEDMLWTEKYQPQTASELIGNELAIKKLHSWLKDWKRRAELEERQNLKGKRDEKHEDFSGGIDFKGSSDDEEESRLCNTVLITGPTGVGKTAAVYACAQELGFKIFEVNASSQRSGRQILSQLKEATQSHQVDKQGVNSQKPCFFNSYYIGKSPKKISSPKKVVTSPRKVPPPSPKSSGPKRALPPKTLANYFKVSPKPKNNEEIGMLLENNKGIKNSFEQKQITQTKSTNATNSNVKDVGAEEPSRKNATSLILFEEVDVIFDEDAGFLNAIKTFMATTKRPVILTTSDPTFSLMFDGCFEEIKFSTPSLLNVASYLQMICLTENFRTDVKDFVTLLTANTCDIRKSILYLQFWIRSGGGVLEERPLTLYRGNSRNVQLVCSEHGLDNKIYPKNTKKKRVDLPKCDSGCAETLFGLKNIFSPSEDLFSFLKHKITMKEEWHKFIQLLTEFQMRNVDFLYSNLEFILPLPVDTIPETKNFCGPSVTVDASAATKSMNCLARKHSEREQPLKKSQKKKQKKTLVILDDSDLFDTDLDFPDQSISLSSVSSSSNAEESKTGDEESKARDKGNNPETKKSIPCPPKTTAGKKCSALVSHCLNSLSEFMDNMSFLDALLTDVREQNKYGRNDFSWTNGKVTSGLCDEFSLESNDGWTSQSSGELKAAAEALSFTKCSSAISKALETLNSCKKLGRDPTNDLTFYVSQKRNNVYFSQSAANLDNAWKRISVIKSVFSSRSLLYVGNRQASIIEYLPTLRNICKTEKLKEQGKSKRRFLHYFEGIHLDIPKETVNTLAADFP", "assay": "HTS assay for small molecules that inhibit ELG1-dependent DNA repair in human embryonic kidney (HEK293T) cells expressing luciferase-tagged ELG1: Hit Confirmation (AID 624248; active means well fitted curve in the direction sought with a large enough effect; an effect the other way counts as inactive or inconclusive; further: potency means the concentration at half of the fitted maximal effect; nearly all actives have a fitted effect of over 55% in size)", "conditions": "HEK293T ELG1-luciferase levels, luminescence; cells co-treated with 5-fluorouridine", "outline": "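HEK293T cells expressing luciferase-tagged ELG1 treated with 5-fluorouridine plus compound for 16 h at 37 C; luciferase activity then measured with ONE-Glo after 30 min at room temperature.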"}, "[17]": {"molecular_target": "ATPase family AAA domain-containing protein 5 (Homo sapiens) (UniProt Q96QE3)", "assay": "qHTS screen for small molecules that inhibit ELG1-dependent DNA repair in human embryonic kidney (HEK293T) cells expressing luciferase-tagged ELG1: Hit Confirmation using MMS Stimulated ELG1 (AID 624249; active means well fitted curve in the direction sought with a large enough effect; an effect the other way counts as inactive or inconclusive)", "conditions": "HEK293T luciferase-tagged ELG1 level", "outline": "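ELG1-luciferase HEK293T cells were plated at 2,000 cells/well, and about 5 h later test compounds were pin-transferred alongside MMS (final 10 µM). After 16 h, luciferase activity was read with Amplight reagent; hits suppress the signal.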"}, "[18]": {"assay": "qHTS screen for small molecules that inhibit ELG1-dependent DNA repair: Hit Confirmation with 5FU Viability (AID 624250; active means well fitted curve in the direction sought with a large enough effect; an effect the other way counts as inactive or inconclusive; further: potency means the concentration at half of the fitted maximal effect)", "conditions": "cell viability with 5-FU", "outline": "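HEK293T ELG1-luc cells seeded, dosed ~5 h later (compound; 5-FUrd 10 µM final), incubated 16 h. Read: CellTiter-Glo viability.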"}, "[19]": {"assay": "qHTS screen for small molecules that inhibit ELG1-dependent DNA repair: Hit Confirmation with MMS Viability (AID 624251; active means well fitted curve in the direction sought with a large enough effect; an effect the other way counts as inactive or inconclusive)", "conditions": "Cell viability with MMS", "outline": "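ELG1-luc HEK293T cells, 2,000/well, given compounds about 5 h after plating together with MMS at 10 µM final; viability measured by CellTiter-Glo after 16 h.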"}, "[20]": {"molecular_target": "Luciferin 4-monooxygenase (Photinus pyralis) (UniProt P08659)", "assay": "qHTS screen for small molecules that inhibit ELG1-dependent DNA repair: Hit Confirmation in Biochemical Luciferin Assay (AID 624253; active means well fitted curve in the direction sought with a large enough effect; an effect the other way counts as inactive or inconclusive)", "outline": "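Luminescent signal from firefly luciferase acting on its luciferin substrate reagent was recorded with a CCD plate imager after compounds or DMSO had been pinned into the substrate and enzyme added last.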"}}, "note": "Where “and” joins values, the source holds several entries; their conditions need not be identical. Equal values may be shown once. Inconclusive results are not listed. The list shows a part of the results. Entries that show only a call come without a potency. Calls of active or inactive are those of the source. Unless noted, the call rests on the fitted dose curve.", "data": [{"smiles": "C[C@@H]1O[C@H](O[C@@H]2CC[C@@]3(C=O)[C@H]4CC[C@@]5(C)[C@@H](C6=CC(=O)OC6)CC[C@@]5(O)[C@@H]4CC[C@]3(O)C2)C[C@H](O)[C@@H]1O", "values": [{"measurement": "Potency", "setting": "[1]", "result": "inactive"}, {"measurement": "Potency", "setting": "[2]", "result": "> 20.6 µM (inactive)"}, {"measurement": "Potency", "setting": "[3]", "result": "> 20.6 µM (inactive)"}, {"measurement": "outcome", "setting": "[4]", "result": "inactive"}, {"measurement": "Potency", "setting": "[5]", "result": "inactive"}]}, {"smiles": "O=C1C=C2C=C[C@H]3C[C@@]2(O1)[C@H]1CCCCN31", "values": [{"measurement": "Potency", "setting": "[1]", "result": "inactive"}, {"measurement": "outcome", "setting": "[6]", "result": "inactive"}, {"measurement": "Potency", "setting": "[2]", "result": "> 20.6 µM (inactive) and > 46 µM (inactive)"}, {"measurement": "Potency", "setting": "[3]", "result": "> 20.6 µM (inactive) and > 46 µM (inactive)"}, {"measurement": "outcome", "setting": "[4]", "result": "inactive"}, {"measurement": "Potency", "setting": "[7]", "result": "inactive"}, {"measurement": "Potency", "setting": "[8]", "result": "inactive"}, {"measurement": "Potency", "setting": "[9]", "result": "inactive"}]}, {"smiles": "CC1=CC(=O)C2=C(C)C[C@@H](O)[C@@H]3[C@@H](OC(=O)[C@H]3C)[C@H]12", "values": [{"measurement": "outcome", "setting": "[10]", "result": "inactive"}, {"measurement": "activity change, negative = inhibition", "setting": "[11]", "result": "-5.22% (inactive)"}, {"measurement": "outcome", "setting": "[6]", "result": "inactive"}, {"measurement": "Potency", "setting": "[2]", "result": "> 20.6 µM (inactive)"}, {"measurement": "Potency", "setting": "[3]", "result": "> 20.6 µM (inactive)"}, {"measurement": "outcome", "setting": "[4]", "result": "inactive"}, {"measurement": "Potency", "setting": "[5]", "result": "inactive"}]}, {"smiles": "O=C(O)COc1cc(Cl)c(Cl)cc1Cl", "values": [{"measurement": "activation", "setting": "[12]", "result": "-1.88% (inactive)"}, {"measurement": "Potency", "setting": "[13]", "result": "inactive"}]}, {"smiles": "N#Cc1c(Cl)cccc1Cl", "values": [{"measurement": "outcome", "setting": "[14]", "result": "inactive"}]}, {"smiles": "CC([C@H](O)c1ccccc1)N(C)C", "note": "(stereo not given in full)", "values": [{"measurement": "Potency", "setting": "[15]", "result": "inactive"}]}, {"smiles": "CCS(=O)CCSP(=O)(OC)OC", "note": "(stereo not given)", "values": [{"measurement": "activation", "setting": "[12]", "result": "7.09% (inactive)"}, {"measurement": "Potency", "setting": "[13]", "result": "inactive"}, {"measurement": "outcome", "setting": "[14]", "result": "inactive"}]}, {"smiles": "CCC(=O)Nc1ccc(Cl)c(Cl)c1", "values": [{"measurement": "activation", "setting": "[12]", "result": "16.4% (inactive)"}]}, {"smiles": "COC1CC(OC2CC[C@@]3(C=O)C4CC[C@]5(C)C(C6=CC(=O)OC6)CC[C@@]5(O)C4CC[C@]3(O)C2)OC(C)C1O", "note": "(stereo not given in full)", "values": [{"measurement": "Potency", "setting": "[16]", "result": "706 nM (active)"}, {"measurement": "Potency", "setting": "[17]", "result": "315 nM (active)"}, {"measurement": "Potency", "setting": "[18]", "result": "706 nM (active)"}, {"measurement": "Potency", "setting": "[19]", "result": "397 nM (active)"}, {"measurement": "outcome", "setting": "[20]", "result": "inactive"}]}, {"smiles": "CC(C)Nc1nc(Cl)nc(NC(C)C)n1", "values": [{"measurement": "outcome", "setting": "[14]", "result": "inactive"}]}, {"smiles": "CNC(=O)Oc1ccc2c(c1)[C@@]1(C)CCN(C)[C@@H]1N2C", "values": [{"measurement": "Potency", "setting": "[8]", "result": "631 nM (active)"}]}]}
